# Screening data from PubChem BioAssay.
# Hits are enriched below; roughly 2.3% of the tested compounds scored in any of these assays.
# CHO-K1 Ca antag: counter-screen for M1 antagonists: effect in parental CHO-K1 cells | hit rate 0.6% among 360,000 | AID 602250 | inhibition, % at 3 µM | ATP-induced calcium, Fluo-8 fluorescence;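 active = inhibition above a per-plate cutoff, the plate's mean sample inhibition plus 3 SD, cut at about 24% in these data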;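 also: 0% = DMSO plus EC80 ATP and 100% = DMSO alone without ATP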
# CHO-K1 Ca ag: counter-screen for M1 agonists: effect in parental CHO-K1 cells. activation, % at 3 µM. hit rate 0.48% among 360,000. Fluo-8 calcium fluorescence; scaled to maximal ATP response, vehicle zero; in the data active = activation above about 15%;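 also: untransfected CHO-K1 host cells lacking M1 receptor as counterscreen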
# M1 PAM: human M1 muscarinic receptor positive allosteric modulators, primary screen, CHO-K1 cells, Fluo-8 calcium fluorescence, 1536-well; Muscarinic acetylcholine receptor M1 (Homo sapiens), P11229; CHO-K1 hM1, ACh EC20; 0% = ACh EC20, 100% = maximal ACh; activation, % at 3 µM; hit rate 0.088% among 360,000; in the data active = activation above about 19%, passing the limit was not always enough
# Target sequence (P11229 whole entry, looked up): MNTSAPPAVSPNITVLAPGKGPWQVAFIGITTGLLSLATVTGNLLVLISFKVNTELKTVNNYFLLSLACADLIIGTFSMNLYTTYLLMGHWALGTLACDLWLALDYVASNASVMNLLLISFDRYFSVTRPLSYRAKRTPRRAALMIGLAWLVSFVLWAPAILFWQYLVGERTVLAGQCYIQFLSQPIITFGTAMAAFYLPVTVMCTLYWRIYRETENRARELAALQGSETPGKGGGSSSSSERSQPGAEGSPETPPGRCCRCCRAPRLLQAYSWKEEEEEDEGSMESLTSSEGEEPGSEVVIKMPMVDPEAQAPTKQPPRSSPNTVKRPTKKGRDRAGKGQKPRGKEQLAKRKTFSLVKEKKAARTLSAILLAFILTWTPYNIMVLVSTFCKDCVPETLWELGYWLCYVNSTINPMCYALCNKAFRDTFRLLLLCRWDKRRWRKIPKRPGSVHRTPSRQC
# CHRM1 antagonist: human M1 muscarinic receptor antagonists, primary screen, CHO-K1 cells, Fluo-8 calcium fluorescence, 1536-well; Muscarinic acetylcholine receptor M1 (Homo sapiens), P11229; CHO-K1 hM1, ACh EC80 antagonist; inhibition, % at 3 µM; hit rate 1.3% among 360,000; AID 588852, 2011;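 active = percent inhibition above its own plate's cutoff, namely the mean of that plate's compound wells plus 3 SD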;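 also: peak over basal fluorescence ratio during 140 s after agonist addition; 0% = ACh EC80 plus DMSO and 100% = DMSO alone without agonist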
# CHRM1 agonist: human M1 muscarinic receptor agonists, primary screen, Fluo-8 calcium fluorescence, CHO-K1 cells, HTS; Muscarinic acetylcholine receptor M1 (Homo sapiens), P11229; CHO-K1 hM1, agonist mode; 0% DMSO, 100% acetylcholine EC100; activation, % at 3 µM; hit rate 0.33% among 360,000; AID 588814, 2011;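 active = activation above the run's mean compound activation plus 3 SD, cut at about 16% in these data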;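 also: peak over basal fluorescence ratio within a 140 s kinetic read after compound addition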
# M1 PAM parental: nonselective calcium activators in parental CHO-K1 cells, primary screen, counter-screen for M1 PAM project, cell-based, Fluo-8 calcium fluorescence, full deck, 1536-well; ATP EC20; 0% at ATP EC20, 100% at ATP max; activation, % at 3 µM; hit rate 0.02% among 360,000; AID 602247, 2012;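 active = activation above the run cutoff, the mean activation of all test compounds plus 3 SD, cut at about 40% in these data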;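 also: peak over basal fluorescence ratio in a 140 s read after ATP addition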
# Starred values were filed as active, the others as inactive.
SMILES,CHO-K1 Ca antag,CHO-K1 Ca ag,M1 PAM,CHRM1 antagonist,CHRM1 agonist,M1 PAM parental
Cc1ccccc1C(=O)NNC(=O)C1CC(=O)N(c2ccc3c(c2)OCCO3)C1 (configuration not stated),-15.3,0.4,-1.0,8.3,-5.5,11.5
COc1cc(/C=N/OCC(=O)Nc2cc(C)on2)ccc1OCc1ccccc1,10.4,20.1*,2.4,4.3,-4.4,3.3
CCc1nc2ccc(C(=O)NCc3ccccc3OC)cn2c1N(CC)CCOC,9.2,0.4,11.9,-10.9,-8.6,-4.8
O=C(Nc1cccc(C(=O)O)c1)/C(=C\c1cccc([N+](=O)[O-])c1)NC(=O)c1ccc(Br)cc1,7.5,0.1,-21.1,60.9*,-6.3,6.6
CC1(C(=O)Nc2ccc3c(c2)OCO3)CCN1C(=O)Cc1ccc(-c2ccccc2)cc1 (configuration not stated),8.1,10.4,-17.1,37.9*,7.1,15.8
Cc1ccc(Cc2c(C)nc3nc(SCC(=O)NCCCN4CCOCC4)nn3c2C)cc1,-16.7,1.1,-2.8,-5.4,-5.1,9.7
COc1cccc(C(=O)CC(C#N)c2ccc(F)cc2)c1 (configuration not stated),4.4,-0.1,10.5,-4.6,3.6,-6.1
O=C(COC(=O)CCc1nc2ccccc2c(=O)[nH]1)Nc1ccccc1OC(F)F,8.6,-0.1,23.9*,-14.7,5.0,2.9
Cc1ccc(Nc2nc(N)nc(N)c2N=O)cc1C,-2.1,0.4,4.2,-4.8,13.1,10.1
Cc1cc(C)nc(/N=C(\N)Nc2ccc(S(=O)(=O)Nc3nccc(C)n3)cc2)n1,8.3,-0.5,-2.7,6.9,-11.0,6.0
CN(CCO)CC(O)CN(c1ccccc1)c1ccccc1 (configuration not stated),-11.4,4.9,-4.3,7.1,-4.2,10.4
CC(C)C[C@H](NC(=O)/C=C/[C@H]1O[C@@H](n2ccc(=O)[nH]c2=O)[C@H](O)[C@@H]1O)C(=O)O,15.7,0.0,7.2,-14.1,16.7*,-11.2
CCOc1ccc(NC(=O)Cc2ccc(S(=O)(=O)N3CCCCC3)cc2)cc1OCC,-7.9,0.7,-3.3,2.6,-2.9,-6.8
Cc1ccc(S(=O)(=O)N2CCOC2CNC(=O)C(=O)NCc2cccnc2)cc1 (configuration not stated),35.9*,1.6,2.5,-3.2,-6.5,-9.9
CCCCC(O)(CCN1CCOCC1)c1ccc(Cl)cc1 (configuration not stated),-10.3,-0.1,-20.8,87.2*,-8.4,9.9
OC(CNCCNc1ncccc1C(F)(F)F)COc1ccc(F)cc1 (configuration not stated),-11.6,3.6,-14.2,19.4,40.4*,8.3
O=C(C1CCCCC1)N1CCC2CC1c1cc(-c3ccc4c(c3)OCO4)ccc12 (configuration not stated),16.1,4.0,-18.2,35.1*,-4.6,12.8
O=C(NC1CCN(Cc2ccccc2)CC1)C1CCN(c2nnc(-n3cccc3)s2)CC1,-0.9,-0.2,-19.2,51.0*,-13.9,4.0
COc1ccccc1N1CCN(C(=O)c2cc(S(=O)(=O)N3CCCCC3)ccc2C)CC1,-14.6,4.7,-13.1,16.2,-0.5,14.9
CCN(CC)CCNC(=O)C1(c2ccccc2)CCCCC1,-12.4,1.1,-23.3,40.4*,-7.8,12.1
Cc1cc2nnc(SC(C)C#N)n2c2ccccc12 (configuration not stated),-3.8,-0.1,4.5,-3.4,-3.5,7.2
CN(CC1CCOCC1)C(=O)CC1C(=O)NCCN1Cc1cccc(C(F)(F)F)c1 (configuration not stated),-8.9,0.9,2.7,-5.6,-2.8,-8.4
Cc1c(CC(=O)N[C@@H](C)C(=O)O)c(=O)oc2c(C)c3occ(-c4ccccc4)c3cc12,-8.6,-0.4,31.4*,-25.5,-0.8,15.3
Cc1ccc(-c2nnc(Nc3ccccc3)o2)cc1,-11.2,-0.3,5.2,-28.4,-2.8,4.8
CCOC(=O)C1CCN(C(=O)c2sc3nc(-c4ccccc4)cn3c2C)CC1,17.6,0.3,5.8,-8.0,-6.2,-3.6
